Source: PubChem BioAssay (NCI)
This is part of a sample that, as a whole, favours compounds with a hit. Of some 83,000 tested, about 20% had one in any assay.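 96-well plates, one dose, 48 hours. Percent growth reported; active if below 10.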 Values without a mark were called inactive. The source made the active and inactive calls.

How the values were obtained:
Test in all cases: NCI-60 one-dose screen, 48 h (100 = growth as untreated, 0 = no growth, -100 = all killed)
Settings in all cases: 10 µM
SK-MEL-2 melanoma = test system: SK-MEL-2 melanoma
EKVX NSCLC = test system: EKVX NSCLC
UO-31 renal = test system: UO-31 renal
TK-10 renal = test system: TK-10 renal
ACHN renal = test system: ACHN renal
CAKI-1 renal = test system: CAKI-1 renal
A498 renal = test system: A498 renal
CCRF-CEM leukemia = test system: CCRF-CEM leukemia
MOLT-4 leukemia = test system: MOLT-4 leukemia
SR leukemia = test system: SR leukemia
RPMI-8226 leukemia = test system: RPMI-8226 leukemia
OVCAR-8 ovarian = test system: OVCAR-8 ovarian
OVCAR-5 ovarian = test system: OVCAR-5 ovarian
OVCAR-4 ovarian = test system: OVCAR-4 ovarian
SK-OV-3 ovarian = test system: SK-OV-3 ovarian
OVCAR-3 ovarian = test system: OVCAR-3 ovarian
HS 578T breast = test system: HS 578T breast
NCI/ADR-RES ovarian = test system: NCI/ADR-RES ovarian
IGROV1 ovarian = test system: IGROV1 ovarian

Row | Compound | growth (SK-MEL-2 melanoma) | growth (EKVX NSCLC) | growth (UO-31 renal) | growth (TK-10 renal) | growth (ACHN renal) | growth (CAKI-1 renal) | growth (A498 renal) | growth (CCRF-CEM leukemia) | growth (MOLT-4 leukemia) | growth (SR leukemia) | growth (RPMI-8226 leukemia) | growth (OVCAR-8 ovarian) | growth (OVCAR-5 ovarian) | growth (OVCAR-4 ovarian) | growth (SK-OV-3 ovarian) [%] | growth (OVCAR-3 ovarian) | growth (HS 578T breast) [%] | growth (NCI/ADR-RES ovarian) | growth (IGROV1 ovarian) [%]
1 | CN(C)Cc1cccs1 | 103% | 103% | 82.9% | 101% | 96.7% | 98.3% | 117% | 80% | 96.3% | 114% | 102% | 97% | 98.5% | 109% | 87.8 | 101% | 102 | 101% | –
2 | O=C1CC[C@@H](C(=O)N[C@H]2CSSC[C@@H](C(=O)N/C=C/c3ccc(O)cc3)NC(=O)[C@H](Cc3ccccc3)NC(=O)[C@@H]3CCCN3C(=O)[C@@H]3CCCN3C2=O)N1 | 93.5% | 95% | 101% | 94.8% | 100% | 96.5% | 108% | 68% | 88.9% | 99.1% | 96.1% | 100% | 102% | 112% | 93.2 | 106% | 94.4 | 97.8% | –
3 | Cc1cn(C(=O)/C(Cl)=C(/Cl)C(=O)O)c2ccccc12 | 105% | 81.7% | 59.1% | 127% | 97.8% | 97.9% | 124% | 37.2% | 103% | 101% | 82.4% | 110% | 103% | 101% | 95.8 | 104% | 97.8 | 104% | 66.1
4 | CN(C)c1ccc2c(c1)OC(N)=C(C#N)C2c1ccc2c(c1)CCO2 (stereo not given) | 32.1% | 35.9% | 38.2% | 79.1% | 37.4% | 37% | -9.63% (active) | 28.7% | 34.5% | 38.2% | 32.9% | 24.1% | 57.2% | 48.3% | 32.2 | -3.4% (active) | 23.1 | 3% (active) | –
5 | C=C1C(=O)O[C@H]2[C@H]1CC/C(COC(=O)OCCCCCOC(=O)OC/C1=C/CC[C@@]3(C)O[C@H]3[C@H]3OC(=O)C(=C)[C@@H]3CC1)=C\CC[C@@]1(C)O[C@@H]21 | -30% (active) | -4.3% (active) | -54.9% (active) | -87.6% (active) | -65.7% (active) | -68.5% (active) | -34.2% (active) | 1.79% (active) | -7.49% (active) | -20.1% (active) | -3.28% (active) | -4.61% (active) | -36.2% (active) | -43% (active) | 54.6 | -97.5% (active) | 33.8 | 42.5% | –
6 | CCCCCCN=C(N)CCCCCCCCCCC(N)=NCCCCCC | 38.3% | 34.6% | 78.6% | 55.6% | 48.5% | 55.9% | 37% | 29.5% | 38.2% | 61.7% | 28.8% | 21.8% | 49.1% | 27.6% | 31.3 | 20% | 26.6 | 84% | –
7 | CCCCCC(CCC)COC(=O)c1ccc(OC)cc1 (stereo not given) | 96% | 100% | 85.8% | 95.6% | 106% | 92.3% | 109% | 75.3% | 100% | 101% | 91.8% | 96.5% | 102% | 109% | 101 | 111% | 106 | 103% | –
8 | CC(=O)Nc1ccc(Sc2ccc(NC(C)=O)cc2)cc1 | 98.9% | 96.3% | 81% | 92.2% | 95.9% | 95.3% | 106% | 89.8% | 71.6% | 92.9% | 99% | 94.7% | 95.8% | 102% | 82 | 102% | 104 | 95.7% | –
